# According to PubChem BioAssay (NCATS):
# Records with an inconclusive call do not appear. Calls of active or inactive are those of the source. Calls come from the whole dose curve; as a rule, active = well fitted curve in the direction sought with a large enough effect; inconclusive = small, poorly fitted or top-dose-only effect, or another doubt; inactive = no such curve, though single readings can be large; an effect the other way counts as inactive or inconclusive.
# Molecular target: Luciferin 4-monooxygenase (Photinus pyralis) (UniProt P08659)
# Assay: Primary firefly luciferase (FLuc) qHTS assay for identification of artifact compounds. (AID 1845220); note: nearly all actives have a fitted effect of over 60% in size;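 for activity change, negative = inhibition: plate controls were DMSO vehicle for no effect and no enzyme for full effect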
# Details: purified firefly luciferase, luminescence, 5 min; series mostly up to 54.1 µM; activity change, negative = inhibition: at the top concentration
# Description: PI: Alexander Tropsha Ph.D.
# UNC Eshelman School of Pharmacy
# University of North Carolina, Chapel Hill, North Carolina
# Hits from high-throughput screening (HTS) of chemical libraries are often false positives due to their interference with the assay detection technology. In response to this problem, we generated the largest publicly available library of chemical liabilities and developed a free webtool to predict HTS artifacts, both of which are described herein. More specifically, we generated, curated, and integrated HTS datasets for thiol reactivity, redox activity, and luciferase (firefly and nano) activity. Using these curated datasets, we developed and validated several Quantitative Structure-Interference Relationship (QSIR) models to predict nuisance behavior. […] These models were employed for virtual profiling of the National Center for Advancing Translational Science's (NCATS) in-house library, and 256 compounds for each assay were selected for the experimental validation of nuisance behavior. The BA for these external predictions ranged from 58 to 78% for compounds within the applicability domains of the models. […] The models developed in this study, along with aggregation models previously developed by our group (SCAM Detective) were implemented in "Liability Predictor," an online tool which may be used as part of chemical library design or for triaging HTS hits. Both the models and the curated datasets are publicly available at https://liability.mml.unc.edu/.
# SEQUENCE No. (e.g., 1, 2, 3, etc.); […] (e.g., Cells, Incubation, Reagent, etc.); VALUE; DESCRIPTION.
# 1; Reagent; 3 uL; Luciferase substrate mixture.
# 2; Compounds and control; 16 nL; Kalypsis pin tool (Wako USA) equipped with a 1536-well pin head.
# 4; Reagent; 1 uL; Luciferase enzyme.
# 6; Detection; Luminescence, ViewLux microplate reader.
# NOTES (numbers refer to Sequence numbers above)
# 1. 3 uL of luciferase substrate mixture containing D-luciferin and ATP (final concentrations of 10 uM and 10 uM, respectively) in assay buffer (10 mM Mg-acetate, 0.01% Tween-20, 0.05% bovine serum albumin, 50 mM Tris acetate, pH 7.6) was dispensed into all wells of a 1536-well assay plate (solid-bottom white plate; Greiner Bio One, Monroe, NC).
# 2. A Wako Pin-tool (Wako Automation, Richmond, VA) was used to transfer 16 nL of compounds (consisting of 7-plates in qHTS format, final concentration range 18.3 nM to 114 uM) or control PTC124 (final concentration range 1.22 nM to 40 uM).
# 3. 15 min. incubation at room temperature protected from light.
# 4. 1 uL of luciferase enzyme (final concentration 10 nM, Photinus pyralis luciferase) or buffer was dispensed for a final assay volume of 4 uL.
# 5. Plates were centrifuged (121xg, 15 seconds) and incubated for 5 minutes.
# 6. Samples were read for luminescence on a ViewLux CCD imager (PerkinElmer). Data were normalized to no-enzyme (0% activity) and no-inhibitor (DMSO; 100%) controls and the resulting percent inhibition data were fitted to a 4-parameter Hill equation using NCATS in-house software.
Compound,outcome,"activity change, negative = inhibition"
CS(=O)(=O)CCNCc1ccc(-c2ccc3ncnc(Nc4ccc(OCc5cccc(F)c5)c(Cl)c4)c3c2)o1,inactive,
CNCCCC12CCC(c3ccccc31)c1ccccc12,,3.37% (inactive)
Clc1ccc2c(c1)C(N1CCNCC1)=Nc1ccccc1O2,,2.66% (inactive)
Cc1ccc(-c2cc(C(F)(F)F)nn2-c2ccc(S(N)(=O)=O)cc2)cc1,,1.41% (inactive)
O=C1Cc2cc(CCN3CCN(c4nsc5ccccc45)CC3)c(Cl)cc2N1,,4.94% (inactive)

# System: not listed separately
# Assay: Primary fluorescence-based thiol-reactive (MSTI) qHTS assay for identification of artifact compounds. (AID 1845221);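 note: thiol-reactive compounds lower the probe fluorescence signal; nearly all actives have a fitted effect of over 65% in size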
# Details: MSTI thiol-reactivity probe, 1 h; series mostly up to 53.8 µM; activity change, negative = thiol reactive: at the top concentration
# Outline: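 Curve-fitted percent inhibition (4-parameter Hill) derived from fluorescence, Ex 525/Em 598 nm, scaled with Acetyl-MSTI and MSTI; 1 h incubation at room temperature.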
row,Compound,"activity change, negative = thiol reactive"
1,CS(=O)(=O)CCNCc1ccc(-c2ccc3ncnc(Nc4ccc(OCc5cccc(F)c5)c(Cl)c4)c3c2)o1,157% (inactive)
2,CNCCCC12CCC(c3ccccc31)c1ccccc12,66.4% (inactive)
3,Clc1ccc2c(c1)C(N1CCNCC1)=Nc1ccccc1O2,3.01% (inactive)
4,Cc1ccc(-c2cc(C(F)(F)F)nn2-c2ccc(S(N)(=O)=O)cc2)cc1,129% (inactive)
